Screening results from PubChem.
Tgondii IFNg: blocks Toxoplasma gondii growth in the presence of IFN-gamma | Toxoplasma gondii growth in IFN-gamma-treated host cells; stronger effect = lower value | activity change, negative = inhibition, % (test concentration not listed) | AID 1259416 | 69,000 compounds, 3.8% hits; in the data active = activity change below about -70%, passing the limit was not always enough;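 note: host cells are HeLa cells infected with Toxoplasma gondii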
Numbers without * were called inactive; ! = a repeat was not active. Shown is part of a subset that was picked to be rich in hits.

SMILES	Tgondii IFNg
Cc1oc(-c2ccccc2)nc1CNS(=O)(=O)c1ccc(C(C)C)cc1	-62
COc1ccc(CNc2ccc(Br)cc2)c(OC)c1OC	34
N#Cc1ccc(-c2ccc3c(c2)[C@H]2[C@H](CCN2C(=O)C2CCCCC2)[C@@H](CO)N3)cc1	-63
COc1ccc(-c2nc(C)ncc2C)cc1Cl	1
CC1Cc2cc(C(=O)NC(c3cc(=O)[nH]c(-c4ccccn4)n3)C(C)C)ccc2O1 (centres undefined)	39
COc1ccccc1N1CCN(C(=O)C2CCCCC2)CC1	7
Fc1ccc(-c2nnc(-c3nc(NCc4ccco4)c4ccccc4n3)o2)cc1	-86*
CCCOCC1CCN(c2cc(N(C)C)ncn2)C1 (centres undefined)	14
Cc1ncc(C(=O)N(C)C)c(-c2ccc(CNC(=O)c3sc(C)nc3C)cc2)n1	78
CC(=O)N1CCC(C(=O)NCc2ccccc2)(N(Cc2ccccc2C)C(=O)c2ccc(C)cc2)CC1	36
CN1C(=O)c2cc(NC(=O)c3ccc(C(F)(F)F)cc3)ccc2OC[C@H]2O[C@H](CC(=O)NCc3ccc4c(c3)OCO4)CC[C@@H]21	-75*
CCCCC1CCC(C(=O)Nc2cc(C)nn2-c2ncnc3c2cnn3-c2ccc(C)cc2C)CC1 (centres undefined)	21
COc1ccc(-c2nc(NCc3cccc(Cl)c3)c3ccccc3n2)cc1	-27
C=CC(=O)Nc1ccccc1	9
O=C(Nc1cc(Cl)c(-n2cccc2)cc1Cl)c1ccc(Cl)cc1	45
Cc1[nH]cnc1-c1nccn1-c1ccc2cn[nH]c2c1	5
Cc1cccc(-c2noc(-c3nnn(Cc4nc(-c5ccccc5)oc4C)c3C)n2)c1	-40
COc1cccc(-c2nc3c(s2)CN(S(=O)(=O)c2cc(C)ccc2C)CC3)c1	-102*
CCO[C@H]1COC[C@@H]1NC(=O)Cn1cnc2ccccc2c1=O	-34
CC(C)(C)c1[nH]cnc1/C=c1\[nH]c(=O)/c(=C/c2ccccc2)[nH]c1=O	-87*
CC(C)c1nccn1-c1ccc(-c2ccn[nH]2)cc1	4
CC1(C)C(=O)C=C[C@@]2(C)C1C=C[C@]1(C)C2CC[C@@]2(C)[C@H](c3ccoc3)OC(=O)[C@H]3O[C@]321 (some centres undefined)	-86*
Cn1ccnc1-c1nc(NCCN2CCOCC2)ncc1-c1cccs1	5
O=C(/C=C/c1cccc(S(=O)(=O)Nc2ccccc2)c1)NO	-71*
COCCC(=O)c1cc(-c2cnc(-c3cccnc3)nc2)cn1C	-39
SMILES	Tgondii IFNg
COc1ccc(-c2cc3c(=O)n(Cc4nc(-c5ccc(OC(C)C)cc5)oc4C)ccn3n2)cc1	-54
Fc1cccc(CNc2nc(-c3nnc(-c4ccccc4)o3)nc3ccccc23)c1	123
CS(=O)(=O)N1CCN(C2CCOCC2)CC(C(=O)O)C1 (centres undefined)	-100*
C[C@H](CO)N1C[C@H](C)[C@@H](CN(C)S(=O)(=O)c2ccccc2F)Oc2ncc(/C=C/c3ccccc3)cc2C1=O	-14
COc1ccccc1C(=O)NC(c1ccccn1)C1CCC(CNC(C)=O)CC1 (centres undefined)	0
Cc1nn(C)cc1-c1cncn1CC(C)N1CCCCC1 (centres undefined)	8
O=C(CCC1CCCC1)N1CCC2(CC1)Nc1cc(F)ccc1-n1cccc12	-53
Cc1cc(C)c2oc(=O)cc(CN(Cc3ccccn3)CC3CCCO3)c2c1 (centres undefined)	-8
COc1ncc(C2(O)CCN(C(=O)c3cc4c(s3)CCC4)CC2)c(OC)n1	-46
O=C(Nc1cc(C(F)(F)F)cc(C(F)(F)F)c1)c1cc(Cl)ccc1O	-80*
CCOc1ccc2nc(SCC(=O)n3c4c(c5ccccc53)CCCC4)sc2c1	29
Cn1cc(NC(=O)CN2CCCC(c3nc4ccccc4n3C)C2)cn1 (centres undefined)	3
CC(=O)N1[C@H](CN2CCCC2)C[C@H]2CN(Cc3ccc(C)o3)CC[C@H]21	-80*
Cc1c(Cl)cccc1NC(=S)N1CCCN(Cc2ccc(F)cc2)CC1	-10
Cc1ccc(CN2CCC3(CCOCC3COc3cnccn3)CC2)o1 (centres undefined)	1
CCOc1ccc(C2c3[nH]c4ccccc4c3CCN2C(=O)c2cccnc2)cc1 (centres undefined)	55
Nc1nc2ccc(-c3nc4ccccc4[nH]3)cc2s1	470
C[C@]12CCC3c4ccc(O)cc4CCC3C1CC[C@@H]2OC(=O)CCC1CCCC1 (some centres undefined)	-72*!
C[C@H](CO)N1C[C@H](C)[C@H](CN(C)S(=O)(=O)c2ccccc2)OCCCC[C@H](C)Oc2ccc(NC(=O)Nc3ccc4c(c3)OCO4)cc2C1=O	108
Cc1cc(C)c2oc(=O)cc(CN(C)CCC(O)c3ccccc3)c2c1 (centres undefined)	2
CO[C@H]1CC(O[C@@H]2/C(C)=C/C[C@@H]3C[C@@H](C[C@]4(C=C[C@H](C)[C@@H](C5CCCCC5)O4)O3)OC(=O)[C@@H]3C=C(C)[C@@H](O)[C@H]4OC/C(=C\C=C\[C@@H]2C)[C@]43O)O[C@@H](C)C1O[C@H]1C[C@H](OC)[C@@H](O)[C@H](C)O1 (some centres undefined)	-73*
Cc1ncsc1C(=O)N(C)Cc1nc(C)c2c(n1)N(CCc1ccccc1)C(=O)CC2	-6
Cc1ccc(NC(=O)CC(=O)NCCN2CCCC2)cc1Cl	0
O=C(c1ccccc1NCc1cccs1)N1CC[C@@H](O)C1	-13
CCOC(=O)N1CCC(Nc2c(C(=O)OC)c(=O)[nH]c3ccc(F)cc23)CC1	-1
